# Screening data (PubChem)
# Rows were chosen to be rich in hits. Some 2.4% of all compounds tested hit in one or more screens of this group.
# MEKK2mut PB1 HTS: signal of MEK5 binding to mutant human MEKK2 PB1 domain | bead flow cytometry, Alexa488-MEK5 binding to MEKK2 mutant | percent response, % at 10 µM | 0.35% of 290,000 active | AID 1530; in the data active means percent response above about 24%, passing the limit was not always enough
# MEKK2 WT-MEK5: raises or lowers MEK5 binding to wildtype human MEKK2 PB1 domain. 1.1% of 290,000 active. binding response (% of control), % at 10 µM. bead flow cytometry, Alexa488-MEK5 binding to MEKK2 WT; actives lie on both sides; in the data active means binding response below about 67% or above about 130%
# Pf gamet viab: kills late stage P. falciparum gametocytes. 0.065% of 150,000 active. inhibition, % at 10.9 µM. AID 743093. P. falciparum stage V gametocytes, ATP luminescence, 24 h;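 active means inhibition above the mean plus 3 SD of compounds within the control limits, set per campaign, cut at about 38% in these data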;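 further: 0% = DMSO wells and 100% = medium only without gametocytes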
# MEKK3 PB1 HTS: MEKK3-MEK5 PB1 interaction, increase or decrease. Q99759. bead-based flow cytometry, Alexa488-MEK5 binding to MEKK3; actives lie on both sides; 0 = blocked by unlabeled MEK5, 100 = vehicle. binding response (% of control), % at 10 µM. 1.4% of 290,000 active. AID 1529;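 active means binding response more than 3 SD above or below the average of its plate-row segment, actives on both sides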;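 further: Alexa488 bead fluorescence after subtracting the streptavidin-only scavenger bead signal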
# Target sequence (Q99759 whole entry, looked up): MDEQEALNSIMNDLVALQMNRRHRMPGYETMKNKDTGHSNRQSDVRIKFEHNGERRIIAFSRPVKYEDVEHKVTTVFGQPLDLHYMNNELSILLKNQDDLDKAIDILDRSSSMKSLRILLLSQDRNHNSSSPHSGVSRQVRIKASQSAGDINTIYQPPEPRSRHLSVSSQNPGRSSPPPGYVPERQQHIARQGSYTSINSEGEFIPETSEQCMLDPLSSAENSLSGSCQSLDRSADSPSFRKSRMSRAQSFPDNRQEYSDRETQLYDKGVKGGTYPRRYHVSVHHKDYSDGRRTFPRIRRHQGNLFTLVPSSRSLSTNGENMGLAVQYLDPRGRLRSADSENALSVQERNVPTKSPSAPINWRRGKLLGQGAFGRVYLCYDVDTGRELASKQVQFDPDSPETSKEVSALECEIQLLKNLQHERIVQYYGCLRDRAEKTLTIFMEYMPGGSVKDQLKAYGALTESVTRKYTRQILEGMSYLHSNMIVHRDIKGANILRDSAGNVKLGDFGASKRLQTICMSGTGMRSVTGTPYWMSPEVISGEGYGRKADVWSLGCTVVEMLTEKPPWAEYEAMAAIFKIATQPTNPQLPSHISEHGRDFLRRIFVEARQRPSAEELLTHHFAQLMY
# Arbovirus inh: blocks arbovirus infection; 0.37% of 200,000 active; inhibition, % at 10 µM; AID 1251; arbovirus infection cell-based antiviral screen; in the data active means inhibition above about 30%
# MEKK2wt confirm: raises or lowers MEK5 binding to wildtype human MEKK2, retest. binding response (% of control), % at 10 µM. shares compounds with MEKK3 PB1 HTS. bead flow cytometry, Alexa488-MEK5 binding to MEKK2 WT; actives lie on both sides. 2.4% of 5,900 active; in the data active means binding response below about 16% or above about 210%; inactive means in between
# MEKK2mut-MEK5: signal of MEK5 binding to mutant human MEKK2, retest | shares compounds with MEKK3 PB1 HTS | bead flow cytometry, Alexa488-MEK5 binding to MEKK2 mutant | percent response, % at 10 µM | 2% of 5,900 active | AID 1893; in the data active means percent response mostly above about 71%, no sharp cut-off; inactive means mostly below about 38%;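 further: higher means compound restores mutant binding toward wildtype level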
# MEKK3 confirm: MEKK3-MEK5 PB1 inhibition, single concentration confirmation. shares compounds with MEKK3 PB1 HTS. bead flow cytometry, Alexa488-MEK5 binding to MEKK3; hits give low values. binding response (% of control), % at 10 µM. 1.8% of 5,900 active;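 active means binding response below 72% of control, or above a set upper limit, though filed actives all read lower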;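 further: 100% = DMSO only wells and 0% = binding blocked by excess unlabeled MEK5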
# Active calls of the source: *; · = no result given; [ ] = another dose, or the depositor's remark.
SMILES,MEKK2mut PB1 HTS,MEKK2 WT-MEK5,Pf gamet viab,MEKK3 PB1 HTS,Arbovirus inh,MEKK2wt confirm,MEKK2mut-MEK5,MEKK3 confirm
Cc1c(NC(=O)CSc2nnc3c4ccccc4n(CCc4ccccc4)c3n2)c(=O)n(-c2ccccc2)n1C,6,104,·,103,4,·,·,·
CCOP(=O)(OCC)C(Nc1cccc(C(F)(F)F)c1)c1ccc(C)cc1 (centres undefined),0,103,-26,66*[inhibitor],13,103,2,108
O=C(NCc1ccco1)c1ccc(S(=O)(=O)N2CCCCC2)cc1,0,114,1,130*,13,106,5,106
Cc1cccc(/C=C/C(=O)c2ccc(N3CCOCC3)cc2)c1,86*,·,-2,81,17,101,-1,101
O=C(NCc1nc2ncc(Br)cc2[nH]1)c1ccccc1,-15,0.0*[inhibitor],·,0.0*[inhibitor],-4,90,-4,95
CCN(CC)c1ccc(/C=N/Nc2nc3ccccc3[nH]2)c(O)c1,31*,129,·,107,-36,131,21,103
COC(=O)CSc1nnc2cc(C)c3ccccc3n12,-12,41*[inhibitor],-1,46*[inhibitor],·,100,-4,99
Cn1c(=O)c(NCCc2ccccc2)c2c3c(cccc31)C(=O)c1ccccc1-2,-16,62*[inhibitor],·,85,-3,85,-9,100
Cc1ccc(-n2nc3c(c2NC(=O)/C=C\c2ccc4c(c2)OCO4)CSC3)c(C)c1,-7,83,·,72*[inhibitor],-6,98,-3,102
COC(=O)c1c(NC(=O)CSc2nc(-c3ccco3)cc(C(F)(F)F)n2)sc2c1CCCC2,-22,-8.0*[inhibitor],12,0.0*[inhibitor],-6,108,12,109
COc1cc(OC)cc(C(=O)Nc2ccc(S(=O)(=O)Nc3ccccn3)cc2)c1,4,96,·,100,·,·,·,·
Cc1cc(-c2n[nH]c(=S)n2/N=C/c2ccc(Cl)c([N+](=O)[O-])c2)n[nH]1,0,109,-10,155*,2,103,-5,104
C/C(=C\C(=O)OCCCCCCCCC(=O)O)C[C@@H]1OC[C@H](C[C@@H]2O[C@H]2[C@@H](C)[C@H](C)O)[C@@H](O)[C@H]1O,6,117,·,110,·,·,·,·
CCOC(=O)c1c(C)[nH]c(C(=O)NCc2ccco2)c1C,6,122,·,143*,-3,96,0,97
COc1ccc(C(=O)c2ccc(CC(=O)O)s2)cc1,-2,99,-1,98,7,·,·,·
Cc1ccc(N2C(SCC(=O)O)=NC(=Nc3cccc(C)c3)C23CCCC3)cc1,-3,99,-1,106,-4,·,·,·
Cc1c(NC(=O)C2CC(c3ccc(F)cc3)=NO2)c(=O)n(-c2ccccc2)n1C (centres undefined),-38,17*[inhibitor],·,9.0*[inhibitor],1,104,7,102
CCOC(=O)c1sc(NC(C)=O)c(C(=O)OCC)c1C,4,107,-6,107,4,·,·,·
Cc1nn2c(-n3ccnc3C)c3c(nc2c1-c1ccccc1)CCC3,8,104,·,100,0,·,·,·
CC1(C)Cc2c(c(-c3ccco3)nc3sc4c(NCCCO)ncnc4c23)CO1,-37,67,-20,66,·,·,·,·
Cc1cc(C(=O)NNS(=O)(=O)c2cccc(Cl)c2)nn1C(C)(C)C,-1,104,1,101,·,·,·,·
CS(=O)(=O)N1N=C(c2cccs2)CC1c1ccc(F)cc1 (centres undefined),-7,22*[inhibitor],-10,81,·,91,-19,93
Cn1c(N)c(C(=O)CSc2nnc(-c3ccccc3F)n2N)c(=O)n(C)c1=O,-19,56,-4,47*[inhibitor],·,101,3,104
COc1ccccc1NC(=S)NCc1ccc2c(c1)cc(C)n2C,-7,98,15,99,0,·,·,·
CC1(C)CC(=O)C(C=Nc2ccncc2)=C(O)C1,-23,-7.0*[inhibitor],·,0.0*[inhibitor],·,98,-6,96
SMILES,MEKK2mut PB1 HTS,MEKK2 WT-MEK5,Pf gamet viab,MEKK3 PB1 HTS,Arbovirus inh,MEKK2wt confirm,MEKK2mut-MEK5,MEKK3 confirm
Cc1[nH]c2ccccc2c1C(=O)COc1ccccc1F,-39,103,-1,106,0,·,·,·
CNc1nc(Cl)c(SC)c(NC2CCCCC2)n1,6,124,-5,148*,11,100,-3,100
COc1ccc(C(CCNCc2ccc(OC(C)C)cc2)c2ccccc2OC)cc1 (centres undefined),40*,199*,·,111,·,198,70*,111
COc1ccc(/C=N/NC(=O)c2ccc(F)cc2)cc1CN1CCc2cc(OC)c(OC)cc2C1C (centres undefined),16,118,·,104,-11,·,·,·
O=C(Cc1ccc(Cl)cc1)NC1CCCN(Cc2ccccc2F)C1 (centres undefined),8,105,-5,103,·,·,·,·
Nc1ccc(C(=O)N/N=C/c2cn(Cc3ccc(F)cc3)c3ccccc23)cc1,-2,93,·,100,·,·,·,·
O=C(/C=C/c1ccco1)Nc1ccc2nc3n(c(=O)c2c1)CCCC3,1,101,7,100,-6,·,·,·
CCCCNC(=S)Nc1ccc2nc(N3CCN(CC)CC3)cc(C)c2c1,27*,139*,·,111,·,144,30,109
CCOc1ccc(NC(=O)c2cc3cc4ccc(C)cc4nc3o2)cc1,4,94,·,103,-15,·,·,·
CCOC(=O)c1ccc(NC(=S)N(CCCN2CCCC(C)C2)Cc2cccs2)cc1 (centres undefined),13,142*,2,103,7,119,6,100
Cc1onc(-c2c(F)cccc2Cl)c1C(=O)OCC(=O)NC1CC1,-2,90,18,70*[inhibitor],15,98,-3,102
CNC(=O)c1ccc(-c2sc3nc(N4CCOCC4)c4c(c3c2N)CC(C)(C)OC4)o1,1,101,·,99,1,·,·,·
Cc1c(CC(=O)N[C@@H](C)C(=O)O)c(=O)oc2cc3oc4c(c3cc12)CCCC4,2,103,·,102,·,·,·,·
NC(=O)NC(=O)Nc1ccccc1Cl,7,125,·,130*,-4,101,-3,95
CO/N=C/NC(=O)c1c(OC)ccnc1Oc1ccccc1,3,101,·,100,6,·,·,·
